PubChem BioAssay AID1209 (Sanford-Burnham Center for Chemical Genomics, 2008)
Screen size: about 190,000 compounds; about 810 (0.43%) were called active. The list comes from a sample in which actives are over-represented; it also holds similar structures and randomly drawn compounds. Values without a mark were called inactive. Cut-off read from the data, not from the text of the source: active = inhibition above about 50%; inactive = the rest.

What follows are compounds tested against Mannose-6-phosphate isomerase (Homo sapiens) (UniProt P34949) (assay: inhibitors of human PMI, primary screen, biochemical, fluorescence intensity, coupled assay (AID 1209;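 note: plate controls were DMSO vehicle for no effect and wells lacking substrate for full effect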)). Conditions: purified PMI enzyme, at 20 µM, hits give high values.
Mannose-6-phosphate isomerase (Homo sapiens), sequence (P34949 whole entry, looked up): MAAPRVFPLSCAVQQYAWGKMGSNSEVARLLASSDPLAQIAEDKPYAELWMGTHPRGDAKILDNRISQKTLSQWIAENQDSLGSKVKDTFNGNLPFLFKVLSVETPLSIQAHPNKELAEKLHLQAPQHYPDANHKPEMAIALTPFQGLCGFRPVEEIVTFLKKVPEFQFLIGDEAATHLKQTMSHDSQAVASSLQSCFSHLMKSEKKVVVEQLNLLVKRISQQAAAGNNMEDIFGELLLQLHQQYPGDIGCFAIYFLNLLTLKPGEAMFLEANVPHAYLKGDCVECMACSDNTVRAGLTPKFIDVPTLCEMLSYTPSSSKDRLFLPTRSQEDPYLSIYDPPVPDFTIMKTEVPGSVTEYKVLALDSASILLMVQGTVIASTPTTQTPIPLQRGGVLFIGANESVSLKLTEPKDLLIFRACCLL

SMILES	inhibition
CCOc1ccccc1CN1CCN(S(=O)(=O)CC)CC1	3.5%
Cc1oc2cc(O)ccc2c(=O)c1-c1cnn(-c2ccccc2)c1	-5.2%
CCCCOc1ccc(CSc2nnc(C)n2N)cc1[N+](=O)[O-]	-8.7%
Cc1ccc(-c2nnc(-c3ccccc3)c(-c3ccccc3)n2)cc1	8.3%
CCCCn1c(NC(=O)c2ccco2)c(S(=O)(=O)c2ccc(C)cc2)c2nc3ccccc3nc21	50.9% (active)
CCN1CCN(S(=O)(=O)c2cc(OCC(=O)NC3CCCCC3)c(C)cc2Cl)CC1	11.7%
CN(c1ccccc1)S(=O)(=O)c1cccc(C(=O)NCCc2ccc(O)c(O)c2)c1	54.9% (active)
CCOC(=O)c1sc(NC(=O)CSc2n[nH]c(-c3ccccc3)n2)c(C#N)c1C	51.7% (active)
CCOC(=O)N1CCN(Cc2ccccc2Cl)CC1	4.4%
CC(=O)c1ccc(NC(=S)N2CCN(CCN3C(=O)c4cccc5cccc(c45)C3=O)CC2)cc1	10.7%
CCc1ccc(C(=O)COC(=O)CNC(=O)c2ccco2)cc1	-5.4%
COCC(C)NC(=O)/C=C/c1ccc(OC)cc1 (stereo not given)	9.4%
O=C(CCc1cnccn1)NC1CCCc2c1cnn2-c1ccc(F)cc1F (stereo not given)	6.3%
Oc1ccc(/C=N/NC(=S)Nc2cccnc2)c(O)c1	-1.2%
Cc1ccc(-c2nnn(CC(=O)N(CC(=O)NC3CCCC3)c3ccc(F)c(Cl)c3)n2)o1	-4.8%
COc1ccc(OC)c(C2CC(=O)N3CN(c4cccc(Cl)c4)CSC3=C2C#N)c1 (stereo not given)	16.5%
CCOc1cc2c(C#N)c(N3CCCCC3)nc(N)c2c(N)n1	62.4% (active)
CC[n+]1c(C)sc2cc(C)ccc21	77% (active)
CO[C@H]1C=CO[C@@]2(C)Oc3c(C)c(O)c4c(O)c(c(C=NN5CCN(C6CCCC6)CC5)c(O)c4c3C2=O)NC(=O)C(C)=CC=C[C@H](C)[C@H](O)[C@@H](C)[C@@H](O)[C@@H](C)[C@H](OC(C)=O)[C@@H]1C	50.8% (active)
COc1ccc2[nH]c(=O)c(CN(Cc3cccs3)C(=S)Nc3ccccc3)cc2c1	22.8%
CC(NC(=O)/C=C/c1ccco1)c1nc2ccccc2n1Cc1c(Cl)cccc1Cl (stereo not given)	-4.3%
CCN(CC)c1ccc(/C=N/Nc2nc3ccccc3[nH]2)cc1	53% (active)
COc1cc2c(cc1OC)CC(=O)N(C)CC2	3.4%
N#CCCn1cc(/C=N/NC(N)=S)c(-c2ccc(-c3ccccc3)cc2)n1	21.7%

SMILES	inhibition
COc1cc(OC)c(C2CC(=O)N3CN(c4ccccc4C)CSC3=C2C#N)cc1OC (stereo not given)	30.5%
Cc1cc(C)c2cc(CNC3CCCC3)c(Cl)nc2c1	8.6%
CCN(CC)CCCOC(=O)C1(c2ccccc2)CCCC1	-3.2%
Nc1ccccc1NC1CCCCC1	64.3% (active)
CC(C)(C)NC(=O)COC(=O)/C=C/c1ccccc1[N+](=O)[O-]	1.1%
CN(C)c1ccc(/C=C/C=N/Nc2nc(N3CCOCC3)nc(N3CCOCC3)n2)cc1	7.3%
Nc1scc2c(C(=O)N/N=C/c3ccc(Cl)cc3)nn(-c3ccccc3)c(=O)c12	69.6% (active)
CCOC(=O)c1c(C)oc2c1C(=O)c1ccccc1C2=O	-48.2%
COC(=O)c1ccc2c(c1)C(=O)/C(=C/c1ccc(O)cc1)O2	8%
O=C(Cc1csc(N2CCOCC2)n1)N/N=C/c1ccc(O)c(O)c1O	83.3% (active)
CN1c2ccccc2N(C)C1(C)c1ccccc1	26.1%
CC(=O)c1c(C)[nH]c(C(=O)O)c1C	13.6%
CC(C)(C)c1nc(SCC(=O)N2CC(=O)Nc3ccccc32)c2ccccc2n1	3.4%
CC(C)Sc1nc2ncnc(N)c2[nH]1	-8.9%
CCCCCCn1c(=O)[nH]c2nc3cc(N)c(C)cc3nc2c1=O	35.2%
CC(OC(=O)/C=C/c1cccs1)C(=O)Nc1ccc(S(N)(=O)=O)cc1 (stereo not given)	-5.9%
COc1ccc(Br)cc1-c1noc(-c2ccccc2)n1	11.5%
CCC1=[N+](C)c2cccc3cccc(c23)N1C	51% (active)
COC(=O)c1nn(-c2ccccc2)c(=O)cc1Oc1ccc(Cl)cc1	-15.5%
CC(C)(C)N(CC#CCC(O)(c1ccccc1)C1CCCC1)CCO (stereo not given)	30.4%
CC1=C/C(=N\OC(=O)/C=C/c2ccccc2)C(C)=CC1=O	3.5%
COC(=O)c1c(NC(=S)Nc2ccc(F)cc2[N+](=O)[O-])sc2c1CCCCC2	63% (active)
Cc1ccc(-c2nc(N)s[n+]2-c2ccccc2)cc1	106% (active)
C(=N\n1cnnc1)/c1ccc(OCc2ccccc2)cc1	-5.7%

SMILES	inhibition
O=C(COC(=O)c1ccc(Cl)nc1)c1ccc2c(c1)OCCO2	-10.6%
NC(=O)CSc1nnc(C2CC2)n1-c1ccccc1	-7.8%
O=C(C1CCN(S(=O)(=O)c2cccc3cccnc23)CC1)N1CCN(c2ccccc2)CC1	13.6%
COc1ccc(NC(=S)N/N=C2\CC(C)(C)Oc3ccc(O)cc32)cc1	5.4%
NC(=O)c1cc2cc(Cc3ccccc3Cl)ccc2oc1=O	-1.2%
O=C(CSc1nccc(-c2ccc(Br)cc2)n1)NCCc1ccccc1	0.8%
Cc1nn(C)c(C(=O)N/N=C/c2ccc(C(F)(F)F)cc2)c1[N+](=O)[O-]	1.6%
Cc1cc(C)nc(N2CCCC(C(=O)Nc3nc4ccc(S(C)(=O)=O)cc4s3)C2)n1 (stereo not given)	51.4% (active)
COc1cccc(C=Nc2cc(C)cc(C)c2)c1O	-1.7%
COc1ccc(NC(=O)CSc2nnc(Cn3cnc4ccccc43)o2)cc1	4.8%
O=C(O)c1cc(NCc2c(F)cccc2Cl)ccc1N1CCOCC1	4.6%
CCOCc1[nH]c(=S)[nH]c(=O)c1Cc1ccc(OCC(C)C)cc1	-4%
COc1cc(/C=C2\SC(c3ccc(C)cc3)=NC2=O)ccc1O	14.1%
CCS(=O)(=O)c1ccc2oc(Nc3ccc(OC)cc3)nc2c1	-4.5%
CCOC(=O)CSc1nc2ccc(S(=O)(=O)N3CCOCC3)cc2[nH]1	-11.2%
O=[N+]([O-])c1cccc(N=Cc2sc3ccccc3c2O)c1	13.3%
O=C(CCCc1c[nH]c2ccccc12)NCC1COc2ccccc2O1 (stereo not given)	-0.7%
COc1ccc(S(=O)(=O)N2CCN(Cc3ccc(Cl)cc3)CC2)cc1	14.7%
CC(C)c1ccc(C2CC(=O)N3CN(Cc4ccco4)CSC3=C2C#N)cc1 (stereo not given)	52.6% (active)
COC(=O)c1sc(=S)n(-c2ccccc2OC)c1N	0.3%
O=C(Cc1c[nH]c2ccccc12)NC1(C(=O)NC2CCCCC2)CCCCC1	-4%
CCOC(=O)C1=C(C)Nc2ccccc2N=C1NC(=O)Cc1ccc(Br)cc1	18.8%
